Assay outcomes deposited in PubChem BioAssay by National Center for Advancing Translational Sciences (NCATS).
Shown are actives, neighbours in structure and some others; about 19% of the full set was active somewhere.
TDP1 cell CPT: qHTS for Inhibitors of human tyrosyl-DNA phosphodiesterase 1 (TDP1): qHTS in cells in presence of CPT; Potency, µM (highest dose often 46.2 µM), without a hit: at the highest dose activity change, negative = growth inhibition, hits mostly inhibitors; AID 686979, 2013; chicken DT40 Tdp1-/-;hTDP1 cells + 20 nM CPT, ATP luminescence, 48 h; hit rate 12% among 420,000; also: potency is read from the fitted curve at half-maximal effect; nearly all actives have a fitted effect of over 55% in size
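Chicken DT40 Tdp1-/- cells stably complemented with human TDP1 were seeded at 400 cells/well in medium containing 20 nM camptothecin, exposed to pin-transferred compounds, and grown at 37 °C for at least 48 hr. Viability was read as ATP luminescence.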
IL-1B inflam inh: qHTS for Inhibitors of Inflammasome Signaling: IL-1-beta AlphaLISA Primary Screen; hit rate 4.7% among 360,000; THP-1 LPS/ATP IL-1B secretion, AlphaLISA, 16 h; active compounds read low; activity change, % at 57.5 µM; in the data active = activity change below about -50%; inconclusive = mostly about -30% to -49%
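Secreted IL-1B measured by AlphaLISA bead assay after 16 h compound exposure of THP-1 cells; compounds (final up to 57.5 uM) added 1 h before LPS (250 ng/mL) and ATP (1.25 mM) stimulation; lower signal means less secretion.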
HT1080 IDH1KD tx: qHTS for induction of synthetic lethality in tumor cells producing 2HG: qHTS for the HT-1080-IDH1KD cell line; HT-1080 IDH1 knockdown viability, ATP luminescence, 48 h; Potency, µM (titrated, usually from 46.1 µM), for the others: top-dose activity, negative = toxicity, actives largely listed as cytotoxic; hit rate 2% among 360,000; AID 686971, 2013;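 also: potency is read from the fitted curve at half-maximal effect; 0% = DMSO wells and -100% = cell-free medium wells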
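Viability of IDH1-knockdown HT-1080 fibrosarcoma cells was assessed by CellTiter-Glo after 48 h at 37 °C with titrated compound; concentration-effect curves were classified by fit quality and response size.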
TDP1 cell noCPT: qHTS for Inhibitors of human tyrosyl-DNA phosphodiesterase 1 (TDP1): qHTS in cells in absence of CPT; DT40 Tdp1-/- hTDP1 cells, no CPT, ATP luminescence, 48 h; Potency, µM (series often up to 46.2 µM), inactives show top-dose activity change, negative = growth inhibition, actives largely listed as inhibitors; hit rate 15% among 420,000; AID 686978, 2013; also: potency is read from the fitted curve at half-maximal effect; nearly all actives have a fitted effect of over 55% in size
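Readout: luminescence from CellTiter-Glo after 30 min in the dark at RT. Cells: DT40 Tdp1-/- with stable hTDP1, 400/well. Exposure: compounds alone, ≥48 hr, 37 °C.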
HT1080NT lethal: qHTS for induction of synthetic lethality in tumor cells producing 2HG: qHTS for the HT-1080-NT fibrosarcoma cell line | HT-1080-NT fibrosarcoma viability, CellTiter-Glo ATP luminescence, 48 h | hit rate 1.6% among 360,000 | Potency, µM (top dose mostly 46.1 µM), for the others: at the highest dose activity, negative = less viability, most hits filed as cytotoxic;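 also: NT is the 2HG producing partner of a matched IDH1 knockdown line; potency is read from the fitted curve at half-maximal effect; 0% = DMSO-treated cells and -100% = media-only wells without cells; nearly all actives have a fitted effect of over 55% in size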
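Read-out is CellTiter-Glo luminescence after 10 minutes at room temperature, following 48 hours' compound treatment of HT-1080-NT cells (750 cells/well, RPMI, 5% FBS, 37 degrees C).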
uPA surface inh: qHTS for Inhibitors of Cell Surface uPA Generation. hit rate 0.31% among 330,000. cell surface uPA generation assay, qHTS. Potency, µM (series often up to 38.3 µM), for inactives: top-dose activity change, negative = inhibition, actives largely listed as inhibitors; active = well fitted inhibition curve with a large enough effect; inconclusive = small, poorly fitted or top-dose-only effect; inactive = no such curve, though single readings can be large or run the other way; tested in mouse RAW 264.7 cells; also: potency is read from the fitted curve at half-maximal effect; nearly all actives have a fitted effect of over 55% in size
Numbers without * were called inactive; ? = inconclusive; / = not tested or not shown; [ ] = remark or other dose. Unless noted, calls follow the shape of the dose curve; as a rule, active = well fitted curve in the direction sought with a large enough effect; inconclusive = small, poorly fitted or top-dose-only effect, or another doubt; inactive = no such curve, though single readings can be large; an effect the other way counts as inactive or inconclusive. Unless noted, % is scaled to controls: 0 for no effect and ±100 for the full control effect.

SMILES | TDP1 cell CPT | IL-1B inflam inh | HT1080 IDH1KD tx | TDP1 cell noCPT | HT1080NT lethal | uPA surface inh
CC1(C)CC(=O)C=C(c2ccc(-c3ccc(OC(F)(F)F)cc3)cc2)C1=O | 16µM* | ? | 21µM* | 10µM* | ? | /
Cc1ccc(C)c(NC(=O)CCN2CCCCC2)c1 | -17% | 13 | -3% | -12% | -5% | -1%
CC1(c2nnnn2Cc2ccccc2)CCC(=O)N1c1ccc(N2CCOCC2)cc1 (configuration not stated) | -14% | -11 | 10% | -22% | -1% | /
COc1ccc(OC)c(S(=O)(=O)N2CCN(c3ccc(F)cc3)CC2)c1 | -18% | -2 | 1% | -17% | -7% | 2%
CCOC(=O)c1[nH]c2cc(OC)c(OC)cc2c1NC(=O)C(C)N1CCN(Cc2ccccc2)CC1 (configuration not stated) | ? | -18 | -6% | 18µM* | -17% | -9%
CC(Oc1ccc(F)cc1)C(=O)NCC1(N(C)C)CCCCC1 (configuration not stated) | -3% | / | / | 1% | / | /
Cc1ccc(NC(=O)c2oc3ccccc3c2COC(C)C)cc1S(=O)(=O)N1CCOCC1 | 18µM* | -19 | -11% | 23µM* | -7% | 0%
CCN(CC)C(=O)c1c2c(nc3ccccc13)-c1ccccc1CC2 | ? | ? | ? | ? | -5% | 3%
CCOc1ccc(S(=O)(=O)N(CC(=O)NCc2cccnc2)c2ccc(C)cc2)cc1 | ? | -7 | -6% | ? | -2% | 2%
COc1ccc(C(C)NC(=O)c2ccc([N+](=O)[O-])cc2)cc1OC (configuration not stated) | 0.92µM* | -7 | 2% | 0.52µM* | 5% | -7%
Cc1cc(C)c2cc(C#N)c(SCC(=O)NCc3ccco3)nc2c1 | 18µM* | 1 | -6% | 18µM* | -2% | -10%
O=C(COc1cccc(Cl)c1)Nc1ccc(N2CCOCC2)cc1 | -22% | -21 | -10% | ? | -5% | 1%
COc1ccc(Nc2c3c(nc4nncn24)CCC3)cc1Cl | 18µM* | / | / | 21µM* | / | /
CCN1CCN(c2ccc(NC(=O)c3ccc(Br)o3)cc2)CC1 | -12% | -6 | -5% | 2% | -5% | -17%
Cc1cccc(C(=O)NC2CCN(CC(=O)NCc3ccccc3F)CC2)c1 | 10% | -10 | -6% | -13% | -10% | -6%
CCOc1c(/C=C(\C#N)C(N)=O)c2ccccc2n1CC | ? | 10 | -13% | ? | -1% | 0%
COc1ccccc1-c1cc(C(F)(F)F)nc(S(C)(=O)=O)n1 | 3.7µM* | -109* | 18µM* | 5.8µM* | ? | 8%
CCN(CC(=O)NC1CCS(=O)(=O)C1)c1ccc(S(=O)(=O)N(CC)CC)cc1[N+](=O)[O-] (configuration not stated) | -27% | -18 | -5% | -9% | -3% | -2%
Cc1ccccc1CN1C(=O)CN(S(C)(=O)=O)CC1(C)C(=O)NCc1ccccc1 (configuration not stated) | -6% | 13 | 10% | -6% | 14% | /
Cc1ccc(S(=O)(=O)N2CCC(=O)N(C(COCc3ccccc3)Cc3ccccc3)CC2)cc1 (configuration not stated) | ? | -26 | 0% | 12µM* | -4% | 3%
COc1ccc(-c2nc3ccc(C)cn3c2CC2CCCCC2)cc1OC | 18µM* | -21 | ? | 18µM* | ? | /
COc1ccc(C(=O)Nc2ccc(-c3nc4ncccc4o3)cc2C)cc1Br | 10µM* | / | / | ? | / | /
Cn1nc(C(=O)N2CCN(S(=O)(=O)c3ccc(Cl)cc3)CC2)c2ccccc2c1=O | ? | 12 | -15% | 23µM* | -12% | -13%
CSc1ccc2c(c1)N(CCC1CCCCN1C)c1ccccc1S2 (configuration not stated) | 15µM* | -20 | ? | 16µM* | 18µM* | ?
COc1ccc(CNC(=O)C(=O)NCC2CCCO2)cc1 (configuration not stated) | 16µM* | 3 | 11% | 21µM* | 10% | 3%
SMILES | TDP1 cell CPT | IL-1B inflam inh | HT1080 IDH1KD tx | TDP1 cell noCPT | HT1080NT lethal | uPA surface inh
CCCCc1ccc(Nc2nc(CCC)cc(=O)[nH]2)cc1 | ? | -105* | ? | 16µM* | 21µM* | 1%
CCOC(=O)N1CCN(C(=O)c2oc3ccc(S(=O)(=O)N4CCOCC4)cc3c2C)CC1 | -6% | 13 | -5% | -27% | -3% | 5%
COc1ccc(Cl)cc1-n1c(N)c(C(N)=O)sc1=S | 16µM* | 14 | -2% | 21µM* | 5% | /
O=C(Nc1ccccc1N1CCN(C(=O)c2ccc(Cl)cc2)CC1)c1ccc2c(c1)OCO2 | -54% | 9 | -2% | -45% | -3% | -1%
CN1CCN(Cc2c(O)ccc3cc(-c4ccc(Cl)cc4)c(=O)oc23)CC1 | 23µM* | / | / | ? | / | /
Cc1ccc(C(=O)c2cc([N+](=O)[O-])ccc2N2CCOCC2)cc1 | 2.1µM* | 36 | 7.3µM* | 2.1µM* | 5.2µM* | -18%
C#Cc1ccc(NC(=O)C2(C)CCN2C(=O)Cc2ccc(C(C)C)cc2)cc1 (configuration not stated) | ? | 13 | ? | ? | ? | /
Cc1ccc(N=C2NC(=O)/C(=C/c3cccnc3)S2)c(C)c1 | -15% | ? | -24% | -21% | ? | 10%
CCN(CC)c1ccc(S(=O)(=O)N2CCOCC2)cc1NC(=O)CN1C(=O)NC2(CCCC2)C1=O | -29% | -4 | 5% | 2% | 4% | -4%
Cc1ccc(Cl)cc1S(=O)(=O)N1CCC(C(=O)NC2CCN(Cc3ccccc3)CC2)CC1 | ? | 21 | -29% | 15µM* | -15% | 0%
COC(=O)c1ccccc1NC(=O)Cn1nc(C)c2nn(-c3ccc(Cl)cc3)c(C)c2c1=O | 21µM* | / | / | 26µM* | / | /
CC1=C([N+](=O)[O-])C(c2cccc(Br)c2)C2=C(N1)c1ccccc1C2=O (configuration not stated) | 1µM* | -63* | 1.3µM* | 1.8µM* | 1.3µM* | -10%
COc1ccc(OCC(=O)Nc2ccc(S(=O)(=O)N(C)c3ccccc3)cc2)cc1 | -13% | -4 | 6% | 0% | 7% | -5%
CCn1cc2nc(SCc3cc(C)ccc3C)n(Cc3ccc(C)cc3)c(=O)c2n1 | 16µM* | / | / | -73% | / | /
CCOCCCN(C(=O)c1snc(C(N)=O)c1N)C(C(=O)NC1CCCC1)c1ccc(OC)cc1 (configuration not stated) | -2% | -2 | 10% | ? | 3% | 0%
